Only a sample is shown.
aSyn 5UTR act – Activators via SNCA 5'UTR binding, MLPCN | alpha-synuclein 5'UTR reporter, activators screen | activity score, % (tested at 7.5 µM), hits read low | hit rate 7.1% among 300,000; in the data active means activity score below about -60%
An asterisk follows results filed as active.

SMILES	aSyn 5UTR act
c1ccc2[nH]c(SCc3cscn3)nc2c1	-104*
Cc1nc2cc(Nc3nnc(-c4ccccc4)c4ccccc34)ccc2n1C	-110*
COc1ccc(-c2nc3ccc([N+](=O)[O-])cc3o2)cc1	-192*
C=CCn1c(=S)[nH]c2scc(-c3ccc(C)o3)c2c1=O	-69*
Fc1ccc(-n2nnc(-c3ncc[nH]3)n2)cc1	-126*
COc1cc(C#CC#CCN2CCCCC2)ccc1O	-81*
COc1ccc2[nH]c3c(=O)n4c(nc3c2c1)SCCC4	-92*
Cc1nn(-c2ccccc2)c(Cl)c1/C=N/NC(=O)c1ccc(NS(=O)(=O)c2cccs2)cc1	-109*
O=C(Nc1ccc(Cl)cc1)c1csc(-c2ccccc2)n1	-68*
O=C(CCNS(=O)(=O)c1cccs1)N1CCCCCC1	-102*
CCN1CCN(C(CNC(=O)c2ccc3c(c2)OCO3)c2cccnc2)CC1 (stereo not given)	-69*
CC(=O)c1ccc(N2CCN(C(=O)c3ccc(Cn4c(=S)[nH]c5ccc(N6CCOCC6)cc5c4=O)cc3)CC2)cc1	-72*
Cc1cccc(OCCCC(=O)Nc2ccc(N(C)C)cc2)c1	-88*
Cc1cc(NCc2ccccn2)n2ncc(-c3ccc(Cl)cc3)c2n1	-97*
O=C(Nc1ccc(-c2nc3ccc(NC(=O)c4cccs4)cc3[nH]2)cc1)c1cccs1	122
CS(=O)(=O)N1CCc2cc(C(=O)OCC(=O)c3ccccc3)ccc21	-138*
CCOC(=O)c1cn2nc(Oc3ccc(C)cc3)ccc2n1	-75*
Cc1ccc(Nc2c([N+](=O)[O-])ccc3c2=NC2(CCCCC2)N=3)cc1	-68*
CC(=O)c1ccc(Oc2ccc(C(C)=O)cc2)cc1	-96*
O=C(Nc1ccc2c(c1)OCO2)N1CCN(c2ncccn2)CC1	-111*
Cc1n[nH]c(=O)n1-c1ccc(OCc2ccccc2)cc1	-91*
Cc1ccccc1OCc1nc(-c2ccccc2)no1	-178*
COc1ccc2c(c1)C(=NO)c1cc(OC)ccc1-2	-83*
O=C(/C=C/c1nc2ccccc2s1)N1CCCCCC1	-107*
O=C(Nc1cccc(O)c1)c1ccc(NC(=O)C2CCCO2)cc1 (stereo not given)	-98*
SMILES	aSyn 5UTR act
CN(C)C=Nc1ncc2c([nH]c3ccccc32)c1C#N	-113*
O=C(CSc1ccccc1)NCCc1ccccc1	-62*
CC(=O)c1cccc(NC(=O)c2ccc3ccccc3c2)c1	-145*
Cc1ccc(O)c(NC(=S)NC(=O)/C=C/c2ccco2)c1	-170*
O=C(Nc1ccc2oc(-c3ccccc3)nc2c1)c1cccnc1	-161*
CCC1=Nc2cc(C(=O)NCCCOC)ccc2Sc2ccccc21	74
COc1cc(C)c(C(C)C)cc1S(=O)(=O)n1cnc(C)c1	64
Cc1csc2nc(CCNS(=O)(=O)c3cccs3)cn12	-141*
O=C(Nc1ccc(N2CCOCC2)cc1)Nc1ccc2nc(-c3ccco3)c(-c3ccco3)nc2c1	112
COC(=O)c1ccc(-c2ccc(Cl)cc2)nc1C	-126*
CNc1oc(-c2ccc(Cl)cc2)nc1C#N	-173*
COC(=O)c1sc(NC(=O)/C=C/c2ccccc2Cl)nc1C	-87*
CN(C)c1ccc(/C=N/n2ncc3ccccc32)cc1	-290*
CCOC(=O)c1ccc(NC(=O)CSc2nc(SC)ns2)cc1	-107*
CNc1nc(C)nc(-c2ccccc2O)n1	-75*
N#C/C(=C1/CCCCCN1)c1nc2ccccc2[nH]1	-127*
CCC1CCCCN1C(=O)CCCc1ccccc1 (stereo not given)	-105*
Cc1ccc(N/C=C2/Sc3ccccc3NC2=O)cc1	-175*
COCCCN=C(c1ccco1)n1c(=S)nc(-c2ccco2)n(CCCOC)c1=S	-88*
CCOC(=O)N/N=C/c1c(C)nn(-c2ccccc2Cl)c1Cl	-91*
Cc1ccc2c(c1)COc1c3ccc(C(=O)N[C@@H](C)CO)cc3nn1-2	-154*
O=C(O)c1ccc(-c2nnc(-c3ccccc3)o2)cc1	-78*
CCOC(=O)Cc1csc(NC(=O)/C=C\c2ccccc2Cl)n1	-194*
Fc1ccc2nc(Nc3nc4c(F)cc(F)cc4s3)sc2c1	-211*
COc1ccc2sc3ccccc3c(=O)c2c1	-170*
SMILES	aSyn 5UTR act
Nc1nc(Nc2ccccc2F)nc(N2CCCC2)c1[N+](=O)[O-]	-131*
O=c1c2c3c(sc2nc2n1N=C(c1cccs1)CS2)CCCC3	-166*
C/C(=C\c1ccccc1)C(=O)Nc1nc2ccc([N+](=O)[O-])cc2s1	-79*
CN(C)CCN(C(=O)c1ccc(Br)s1)c1nc2cc3c(cc2s1)OCCO3	-72*
Cc1cc(C(=O)CSc2n[nH]c(N)n2)c(C)n1-c1ccc(F)cc1	-83*
CCCOc1ncnc2c1[nH]c1ccc(OC)cc12	-130*
CCOC(=O)c1[nH]c(C)c(C(=O)c2cc(F)ccc2F)c1C	74
O=[N+]([O-])c1ccccc1-c1nc(-c2ccc(Br)o2)no1	-266*
COc1cc(CNc2ccc(CNc3ncn[nH]3)cc2)ccc1OCc1ccccc1	-117*
OCCN1CCN(CC/C=C2/c3ccccc3CSc3ccccc32)CC1	103
COc1ccc(C(=O)COC(=O)c2ccn(C)n2)cc1	-83*
O=C(c1cc2ccccc2oc1=O)N(c1ccc(Cl)cc1)C1C=CS(=O)(=O)C1 (stereo not given)	-155*
O=C(Nc1ccc(-c2cn3c(n2)SCC3)cc1)c1ccco1	-170*
COc1ccc2nc(N3CCN(C(=O)C4COc5ccccc5O4)CC3)sc2c1 (stereo not given)	-125*
Cc1cc(N2CCOCC2)nc2ccc(NC(=O)CCC(=O)N3CCCC(C)C3)cc12 (stereo not given)	-87*
COc1ccc(C(=O)Cc2ccc(OC)c(OC)c2)cc1	-109*
COc1cc2ccccc2cc1C(=O)Nc1cc(C)ccn1	-94*
O=C(NNC(=S)NC(=O)c1sc2ccccc2c1Cl)c1ccc(Cl)cc1	-67*
COc1ccc(NC(=O)c2ccc3ncsc3c2)cc1	-168*
O=C(c1cc(-c2ccc(Cl)c(Cl)c2)on1)N1CCCCC1	-193*
C/C(N)=C(/C#N)C(=O)COC(=O)c1cccc2ccccc12	-62*
COc1ccc(-c2csc(N3N=C(C)C(C)C3=O)n2)cc1 (stereo not given)	-87*
Cc1ccc2c(CC(=O)N3CCc4ccccc43)coc2c1	-161*
O=C(Nc1ccc2c(c1)OCO2)Nc1cnccn1	-98*
Nc1nc(Nc2cccc(F)c2)nc2ccccc12	-196*
SMILES	aSyn 5UTR act
O=C(CN1C(=O)C2C3C=CC(C3)C2C1=O)Nc1ccc2c(c1)OCCO2 (stereo not given)	-116*
CCc1cc2c(=O)n(-c3ccc(Br)cc3)cnc2s1	-160*
CCOc1ccc(-n2c(SCc3ccc([N+](=O)[O-])cc3)nnc2-c2ccccc2)cc1	56
O=C(Nc1ccccc1)ON=C1CCCC1	-82*
CCN(CC)CCn1c(=N)n(CC(=O)c2ccc(C)cc2)c2ccccc21	-125*
Cc1ccc(NC2=C(N3CCOCC3)C(=O)c3ccccc3C2=O)cc1	-84*
Cc1cccc(NC(=O)c2cnc3sccn3c2=O)c1C	-124*
O=C(COc1ccc(F)cc1)Nc1ccc2c(c1)OCCO2	-144*
O=C(NCc1ccccn1)Nc1ccc2c(c1)OCO2	-92*
O=C(NCc1cccnc1)Nc1ccc2c(c1)OCO2	-63*
O=c1c2ccccc2nc(-c2ccccc2)n1Cc1ccccc1	-93*
CC(C)(C)c1ccc(S(=O)(=O)NCC(=O)Nc2ccc(-c3nc4ccccc4s3)cc2)cc1	-101*
O=[N+]([O-])c1cc(/C=N\Nc2nc(-c3ccccc3)cs2)ccc1O	-67*
CCOc1ccc(-c2cn(-c3cccc(SC)c3)c(=O)[nH]2)cc1	-72*
CCCCOc1ccc(C2CCC(C(C)=O)C(C)C2)cc1 (stereo not given)	-169*
Cc1cc(C)c(C#N)c(SCC(=O)Nc2ccc3c(c2)OCO3)n1	-145*
FC(F)(F)c1ccc2c(c1)nc1n2CCCC1	-65*
CSc1nnc(NC(=O)CCc2ccccc2)s1	-65*
COc1ccccc1NC(=O)COc1ccccc1C(=O)c1cnn(-c2ccccc2)c1	-136*
CCC(=O)Nc1ccc2c(c1)ncn2-c1ccc(C)cc1	-77*
O=C(NC12CC3CC(CC(C3)C1)C2)c1ccc(-c2ccccc2Cl)o1	-220*
CCc1ccc(C(=O)Nc2cc3c(cc2Cl)OCCCO3)cc1	-172*

Compound activity: PubChem, Broad Institute
